Records with an inconclusive call do not appear. Entries that show only a call come without a potency. Values without a mark were called inactive. Activity calls are given as the source filed them. Calls follow the shape of the dose curve; as a rule, active = well fitted curve in the direction sought with a large enough effect in the repeat runs; inconclusive = weak or mixed curves; inactive = no such curve, though single readings can be large; an effect the other way counts as inactive or inconclusive.

Nuclear receptor subfamily 1 group I member 3 (Homo sapiens), sequence (Q14994 whole entry, looked up): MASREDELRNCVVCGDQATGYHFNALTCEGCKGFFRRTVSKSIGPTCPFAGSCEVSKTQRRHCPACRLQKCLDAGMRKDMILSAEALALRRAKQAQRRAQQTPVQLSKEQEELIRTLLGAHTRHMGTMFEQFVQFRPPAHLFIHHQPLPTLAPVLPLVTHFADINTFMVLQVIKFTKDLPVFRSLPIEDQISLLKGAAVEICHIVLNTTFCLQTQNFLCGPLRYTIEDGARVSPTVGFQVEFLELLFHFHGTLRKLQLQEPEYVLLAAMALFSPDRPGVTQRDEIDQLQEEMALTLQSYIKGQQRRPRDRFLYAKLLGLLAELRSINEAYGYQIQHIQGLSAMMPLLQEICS
Luciferin 4-monooxygenase (Photinus pyralis), sequence (P08659 whole entry, looked up): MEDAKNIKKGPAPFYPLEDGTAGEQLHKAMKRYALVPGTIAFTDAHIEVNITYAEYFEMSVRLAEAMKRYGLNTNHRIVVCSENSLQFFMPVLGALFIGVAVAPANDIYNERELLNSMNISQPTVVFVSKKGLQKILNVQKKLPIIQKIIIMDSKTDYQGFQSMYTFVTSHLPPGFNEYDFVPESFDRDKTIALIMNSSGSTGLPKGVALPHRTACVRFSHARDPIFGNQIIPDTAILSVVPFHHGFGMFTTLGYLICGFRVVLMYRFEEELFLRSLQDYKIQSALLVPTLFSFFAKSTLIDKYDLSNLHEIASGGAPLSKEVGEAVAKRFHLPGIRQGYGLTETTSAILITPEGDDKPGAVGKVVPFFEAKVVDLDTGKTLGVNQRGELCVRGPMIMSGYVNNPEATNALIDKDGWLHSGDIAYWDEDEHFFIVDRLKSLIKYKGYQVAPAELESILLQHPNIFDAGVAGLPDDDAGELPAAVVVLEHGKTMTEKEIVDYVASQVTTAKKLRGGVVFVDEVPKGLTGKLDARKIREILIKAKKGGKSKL

One assay concerns the target Luciferin 4-monooxygenase (Photinus pyralis) (UniProt P08659). Kind of assay: qHTS assay to identify small molecule inhibitors of firefly luciferase (AID 1224835). Also: nearly all actives have a fitted effect of over 25% in size. The conditions noted are these: purified P. pyralis luciferase, luminescence inhibition; series mostly up to 115 µM. The essentials:
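Quantitative HTS format; KM concentrations of both substrates. Purified P. pyralis FLuc activity quantified from luminescence images.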
(In general: In qHTS, concentration-response curves come from the screen itself.)
For `CN1CCN(CCCN2c3ccccc3Sc3ccc(C(F)(F)F)cc32)CC1`, the Potency result was “inactive”.

On to `Cc1cc(Br)ccc1NC(=O)CCl`, for which the Potency result was “inactive”.

On to `CN1CCN(CCCN2c3ccccc3Sc3ccc(Cl)cc32)CC1`, for which the Potency result is “inactive”.

Turning to `O=C1CCC/C=C\CCCCCCCCCC1`, the Potency result was “inactive”.

Take `c1ccc(-c2ccccc2-c2ccccc2)cc1`: the Potency entry was “inactive”.

With `O=C(O)C[C@H](O)C[C@H](O)/C=C/c1c(C2CC2)nc2ccccc2c1-c1ccc(F)cc1`, the activity change, negative = inhibition was 5.31% [at 23.6 µM].

Tested on in the next assay: not listed separately
Kind of assay: qHTS assay to identify small molecule agonists of the constitutive androstane receptor (CAR) signaling pathway - cell viability counter screen (AID 1224836). Also: nearly all actives have a fitted effect of over 45% in size. Also: potency is read from the fitted curve at half-maximal effect. The following applies: HepG2-CYP2B6-hCAR viability, CellTiter-Fluor, 23 h, PK11195 added to every well; series mostly up to 92.4 µM. The essentials: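 Double-stable HepG2 hepatoma cells (hCAR plus CYP2B6-2.2kb) are treated for 23 h at 37 C with test compounds in 15-point concentration series. PK11195 at 0.75 uM final is co-added. Cell viability is quantified by CellTiter-Fluor.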
For `Cc1cc(Br)ccc1NC(=O)CCl`, the Potency was 48.6 µM (active).

As to `CN1CCN(CCCN2c3ccccc3Sc3ccc(Cl)cc32)CC1`, the Potency entry is “inactive”.

For the compound `O=C1CCC/C=C\CCCCCCCCCC1`, the Potency entry is “inactive”.

For the compound `c1ccc(-c2ccccc2-c2ccccc2)cc1`, the Potency entry was “inactive”.

Turning to `O=C(O)C[C@H](O)C[C@H](O)/C=C/c1c(C2CC2)nc2ccccc2c1-c1ccc(F)cc1`, the viability change, negative = cytotoxic is -13.2% [at 19 µM].

Tested on in the next assay: not listed separately
In words: qHTS assay to identify small molecule antagonists of the constitutive androstane receptor (CAR) signaling pathway - cell viability counter screen (AID 1224837). Also: nearly all actives have a fitted effect of over 45% in size. Also: potency is read from the fitted curve at half-maximal effect. The following applies: HepG2-CYP2B6-hCAR viability, CellTiter-Fluor, 23 h, co-treated with 50 nM CITCO; series mostly up to 92.4 µM. The essentials:
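Viability was measured with CellTiter-Fluor in a HepG2 line carrying stably transfected hCAR and a CYP2B6-2.2kb construct. Cells were exposed for 23 hr at 37 C to 15 compound concentrations with 50 nM CITCO as agonist.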
On to `Cc1cc(Br)ccc1NC(=O)CCl`, for which the Potency was 54.5 µM (active).

As to `O=C1CCC/C=C\CCCCCCCCCC1`, the Potency result was “inactive”.

As for `c1ccc(-c2ccccc2-c2ccccc2)cc1`, the Potency result was “inactive”.

As for `O=C(O)C[C@H](O)C[C@H](O)/C=C/c1c(C2CC2)nc2ccccc2c1-c1ccc(F)cc1`, the activity change, negative = cytotoxicity was -0.918% [at 19 µM].

The target in a further assay is Nuclear receptor subfamily 1 group I member 3 (Homo sapiens) (UniProt Q14994). In words: qHTS assay to identify small molecule antagonists of the constitutive androstane receptor (CAR) signaling pathway (AID 1224838).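 Also: HepG2 cells stably expressing hCAR with CYP2B6 luciferase reporter stimulated by CITCO; nearly all actives have a fitted effect of over 40% in size.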 Also: potency is read from the fitted curve at half-maximal effect. The following applies: HepG2-CYP2B6-hCAR luciferase, CITCO-stimulated, 24 h; series mostly up to 92.4 µM. The essentials:
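Antagonist mode used CITCO at a final 50 nM to activate CAR in human hepatoma HepG2 cells carrying stable hCAR and a 2.2 kb CYP2B6 promoter-luciferase construct. Compounds were tested at 15 concentrations over 24 h, with luminescence as the end point.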
`CN1CCN(CCCN2c3ccccc3Sc3ccc(C(F)(F)F)cc32)CC1`: the Potency result is “inactive”.

Turning to `Cc1cc(Br)ccc1NC(=O)CCl`, the Potency is 68.6 µM (active).

For `CN1CCN(CCCN2c3ccccc3Sc3ccc(Cl)cc32)CC1`, the Potency result is “inactive”.

For `O=C1CCC/C=C\CCCCCCCCCC1`, the Potency result was “inactive”.

As for `c1ccc(-c2ccccc2-c2ccccc2)cc1`, the Potency result is “inactive”.

Take `O=C(O)C[C@H](O)C[C@H](O)/C=C/c1c(C2CC2)nc2ccccc2c1-c1ccc(F)cc1`: the activity, negative = inhibition is -27.1% [at 19 µM].

The next assay shares this target. Kind of assay: qHTS assay to identify small molecule agonists of the constitutive androstane receptor (CAR) signaling pathway (AID 1224839). Also: nearly all actives have a fitted effect of over 15% in size. Also: potency is read from the fitted curve at half-maximal effect. The conditions noted are these: HepG2 hCAR CYP2B6-luciferase, agonist mode, 24 h; series mostly up to 92.4 µM. The essentials: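 Readout: firefly luciferase luminescence via ONE-Glo. System: HepG2 double-stable for hCAR and CYP2B6-2.2kb. Conditions: 15-point compound titration, PK11195 at 0.75 uM final, 24 h incubation.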
`CN1CCN(CCCN2c3ccccc3Sc3ccc(C(F)(F)F)cc32)CC1`: the Potency result was “inactive”.

With `Cc1cc(Br)ccc1NC(=O)CCl`, the Potency result is “inactive”.

For `CN1CCN(CCCN2c3ccccc3Sc3ccc(Cl)cc32)CC1`, the Potency result was “inactive”.

For `O=C1CCC/C=C\CCCCCCCCCC1`, the Potency was 27.3 µM (active).

For `c1ccc(-c2ccccc2-c2ccccc2)cc1`, the Potency was 27.3 µM (active).

`O=C(O)C[C@H](O)C[C@H](O)/C=C/c1c(C2CC2)nc2ccccc2c1-c1ccc(F)cc1`: the activation is -6.78% [at 19 µM].

Values taken from PubChem BioAssay (Tox21).
